TDP43 rescue: rescues yeast growth from TDP-43 toxicity; 1.8% of 410,000 active; Potency, µM (series often up to 46.1 µM), for the others: at the highest dose growth rescue (activation), hits mostly activators; TDP-43 expressing yeast growth rescue, BacTiter-Glo, 24 h; further: potency means the concentration at half of the fitted maximal effect; % of control where 0% means no effect; nearly all actives have a fitted effect of over 50% in size
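Readout is BacTiter-Glo luminescence of cell growth, so inhibitors register as activators. TDP-43-expressing yeast at OD600=0.02 in galactose medium, after raffinose pregrowth to mid-log, were incubated with compound for 24 hr at 30 deg C.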
LDHA block: inhibitors of human lactate dehydrogenase A; purified LDHA, NADH/diaphorase-resazurin fluorescence; active compounds read low; activity change, % (values are at about 110 or 230 µM); 0.15% of 480,000 active; AID 1347041; in the data active means activity change below about -30%; inconclusive means mostly about -25% to -30%;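 further: plate controls were DMSO wells for no effect and wells without enzyme for full effect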
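LDH5 2 nM; NADH 0.06 mM, pyruvate 0.2 mM; 200 mM Tris pH 7.4, EDTA, Tween-20; 5 min RT. Detection: diaphorase 0.133 mg/mL + resazurin 37 µM, fluorescence ex540/em590 at 0 and 20 min; normalized to enzyme-free and DMSO wells.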
FUS yeast rescue: rescues growth of FUS-expressing yeast | S. cerevisiae FUS-expressing, growth rescue, OD600, 24 h | Potency, µM (series often up to 76.6 µM), hits mostly activators | 0.24% of 390,000 active;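 further: potency means the concentration at half of the fitted maximal effect; plate controls were DMSO vehicle for no effect and reference control for full effect; nearly all actives have a fitted effect of over 55% in size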
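Yeast expressing FUS under galactose induction, OD 0.005 in 2% galactose medium; compounds in a dilution series, 24 h at 30C. Growth rescue by absorbance at 600 nm; CP55940 positive control, DMSO negative.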
Abeta rescue: compounds reversing amyloid beta toxicity in yeast; yeast expressing A-beta42, growth rescue, OD600, 48 h; response scale: 0% DMSO, 100% iron-clioquinol control; Potency, µM (series often up to 46.1 µM), most hits filed as activators; 0.063% of 410,000 active; further: potency means the concentration at half of the fitted maximal effect; nearly all actives have a fitted effect of over 55% in size
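Yeast A-beta toxicity model in growth medium with pinned compounds, 48 h at 30 C; growth read as absorbance at 600 nm. Normalized to FeCl3/clioquinol equimolar mix (positive) and DMSO (negative).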
mIDH1 inhibitor: blocks human mutant IDH1 R132H enzyme | AID 602179 | 0.093% of 390,000 active | IDH1-R132H enzyme, NADPH consumption, diaphorase/resazurin fluorescence | O75874 | Potency, µM (highest dose often 76.6 µM), for the others: at the highest dose activity change, negative = inhibition, usual class: inhibitors; further: potency means the concentration at half of the fitted maximal effect; on the % scale 0 is the no-effect control and ±100 the full control effect; nearly all actives have a fitted effect of over 65% in size
Target sequence (O75874 whole entry R132H, stated change not applied): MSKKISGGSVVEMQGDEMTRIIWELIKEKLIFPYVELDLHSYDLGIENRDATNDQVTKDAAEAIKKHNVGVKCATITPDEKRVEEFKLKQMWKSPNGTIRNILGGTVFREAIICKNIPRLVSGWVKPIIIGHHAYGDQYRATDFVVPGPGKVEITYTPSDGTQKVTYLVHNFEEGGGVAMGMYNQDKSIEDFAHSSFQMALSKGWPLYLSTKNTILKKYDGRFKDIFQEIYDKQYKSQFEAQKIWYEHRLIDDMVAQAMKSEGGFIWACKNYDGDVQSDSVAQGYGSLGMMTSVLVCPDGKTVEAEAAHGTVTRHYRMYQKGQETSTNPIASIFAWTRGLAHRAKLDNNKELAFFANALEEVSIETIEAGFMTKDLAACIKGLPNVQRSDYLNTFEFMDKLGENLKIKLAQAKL
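IDH1-R132H (0.5 ug/mL) preincubated 30 min with compound, then NADPH (0.016 mM) and alpha-KG (2 mM) added; 80 min at RT, pH 7.5. Remaining NADPH coupled via diaphorase/resazurin to fluorescence (540/590 nm); concentration-response curves normalized to no-enzyme control.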
aSyn yeast inh: alpha-synuclein toxicity inhibition in yeast. Yeast expressing alpha-synuclein, growth rescue, BacTiter-Glo, 24 h. 0.14% of 370,000 active. Potency, µM (series often up to 46.1 µM), for the others: at the highest dose growth rescue (activation), actives largely listed as activators; further: potency means the concentration at half of the fitted maximal effect; % of control where 0% means no effect; nearly all actives have a fitted effect of over 65% in size
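Galactose-induced alpha-syn yeast (OD600=0.02, raffinose-pregrown) + pinned cpd, 24 hr, 30 deg C; growth by BacTiter-Glo luminescence. Growth restoration scores as activation.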
* marks the source's active call; other numbers are inactive results; i = inactive; ? = inconclusive; / = not tested or not shown; ! = not active in a repeat; [ ] = remark or other dose. Shown are actives, neighbours in structure and some others; about 2% of the full set was active somewhere. Unless noted, the call rests on the fitted dose curve; in most records, active means well fitted curve in the direction sought with a large enough effect; inconclusive means small, poorly fitted or top-dose-only effect, or another doubt; inactive means no such curve, though single readings can be large; an effect the other way counts as inactive or inconclusive.

SMILES | TDP43 rescue | LDHA block | FUS yeast rescue | Abeta rescue | mIDH1 inhibitor | aSyn yeast inh
NS(=O)(=O)c1cccs1 | / | 6 | / | / | / | /
Cc1cc(=O)oc2c(C)c3occc3cc12 | 2.5µM* | -7 | i | ? | -6% | ?
CN(C)S(=O)(=O)c1cccc(-n2sc3ccccc3c2=O)c1 | -91% | -43* | i | i | 9% | -76%
CCOc1ccc(C2C(C(=O)c3ccc(C)o3)=C(O)C(=O)N2Cc2cccnc2)cc1 (stereo not given) | -24% | 1 | ? | i | -20% | -7%
Cc1ccccc1-n1c(SCC(=O)N2CCCCC2)nc(O)cc1=O | ? | 2 | / | i | 4% | -1%
CCc1ccc(-c2csc(Nc3cccc(C)n3)n2)cc1 | / | -2 | / | / | / | /
C[C@H]1CN([C@@H](C)CO)C(=O)c2cc(Br)cnc2O[C@@H]1CN(C)C(=O)CN(C)C | 25% | -37* | i | i | 1% | -1%
O=C(CC1(O)C(=O)N(CCc2ccccc2)c2ccc(Br)cc21)c1ccccc1 (stereo not given) | 32µM* | -2 | i | i | -4% | -13%
Cc1ccc(CNC(=O)Cn2nc3ccc(SC(C)(C)C)nn3c2=O)cc1 | / | -6 | / | / | / | /
Cc1cc(C)c2nc(SCC(=O)NC(N)=O)cc(C)c2c1 | / | -34* | / | / | / | /
Cc1ccc(C(=O)N2CCN(c3cccc(C)c3C)CC2)o1 | 13µM* | -1 | i | i | 3% | 5%
CCOc1ccc2nc(SCC(=O)NNC(=O)c3ccco3)c(C)cc2c1 | -13% | -7 | i | i | -10% | 2%
C/C=C\C=C/C(=O)Nc1cccc(C2=NOC3(C2)C[C@H](C(N)=O)N(C(=O)CC)C3)c1 (stereo not given in full) | -1% | 1 | i | i | -9% | -11%
CCOc1ccccc1-c1ccc(C(=O)NCc2ccccc2)o1 | 16µM* | 3 | i | i | 9% | 3%
CCOP(=O)(OCC)c1nc(-c2ccc(C)cc2)oc1N(C)C | / | 1 | / | / | / | /
CC(=O)Nc1sc2cnccc2c1-c1nc2ccccc2s1 | / | 0 | / | / | / | /
CCCC(=O)Nc1ccc2nc(SCC(=O)Nc3nccs3)sc2c1 | 9% | -35* | i | i | 11% | 2%
O=C(NCCNc1ccc([N+](=O)[O-])cc1C(F)(F)F)c1ccccc1 | 22µM* | -6 | / | i | 5% | 12%
Cc1cccc(N2CCN(C(=O)c3cccc(N4CCCC4=O)c3)CC2)c1C | 13µM* | -3 | i | i | 15% | 5%
O=C1CC(=O)N(Cc2ccco2)C(=O)N1 | 27% | ? | i | i | 0% | 1%
COC(=O)[C@]12CCCCC=C1N(Cc1ccccc1)C(=O)[C@H](CC(=O)NCC13CC4CC(CC(C4)C1)C3)C2 | 12% | 6 | ? | i | / | 3%
Cc1ccccc1-n1c2nc(=O)[nH]c(=O)c-2cc2c(Cl)cccc21 | 3.5µM* | 25 | i | i | 0% | /
Clc1cccc(CNCCCn2ccnc2)c1 | / | 9 | / | / | / | /
O=C(/C(C=Nc1ccccc1Cl)=C(/O)c1ccco1)C(F)(F)F | / | -1 | / | / | / | /
CC1(C)Oc2ccc3ccc(=O)oc3c2/C(=C/Nc2ccc(O)cc2)C1=O | ? | -11 | i | i | -4% | -9%
SMILES | TDP43 rescue | LDHA block | FUS yeast rescue | Abeta rescue | mIDH1 inhibitor | aSyn yeast inh
C=CCN=c1scc(-c2ccccc2)n1/N=C/c1ccccn1 | 22µM*! | 1 | i | ? | 14% | -21%
CC1(Cc2ccc3c(c2)OCO3)C(=O)Nc2ccc(-c3cccc(C(F)(F)F)c3)cc21 (stereo not given) | -21% | 3 | i | i | / | -2%
COc1ccc(C(=O)O)cc1S(=O)(=O)Nc1ccccc1SCC(F)(F)F | / | -2 | / | / | / | /
CCC(C)(C)n1nnnc1C(c1ccncc1)N1CCC(Cc2ccccc2)CC1 (stereo not given) | -3% | 2 | i | i | -2% | 13%
Cc1cc(NC(=O)NCC2CCN(CCc3ccc(F)cc3)CC2)ccc1Br | / | 7 | / | / | / | /
Cc1cccc(-n2c(SCc3cc(=O)n4ccsc4n3)nc3ccccc32)c1 | 22µM* | -4 | i | i | 3% | 11%
Cc1ccc(C2=NN(C(=O)Cn3nnc(-c4ccc(C(N)=O)cc4)n3)C(c3ccco3)C2)cc1 (stereo not given) | / | 4 | / | / | / | /
Cc1ccc(NS(=O)(=O)c2ccc(-c3cc(C)no3)cc2)c(Br)c1 | 22µM* | -1 | i | i | -3% | /
CC1(Cc2ccc(F)cc2)C(=O)Nc2c(Cl)cccc21 (stereo not given) | 28µM* | -3 | i | i | / | 13µM*
COc1cc(Cn2c(=O)sc3ccccc32)ccc1OC(C)C | 21% | 0 | i | i | 19% | /
Cc1ccc(O)c(-c2cc(C(F)(F)F)[nH]n2)c1 | 18µM* | 4 | i | ? | 7% | 3%
CC1CCCN(S(=O)(=O)c2ccc(CN3C(=O)c4cccnc4C3=O)cc2)C1 (stereo not given) | ? | 1 | i | i | -8% | 0.56µM*
Cc1ccc([N+](=O)[O-])cc1-c1[nH]c(-c2ccc(O)c(O)c2)nc1-c1ccccc1 | 17% | 9 | 20µM* | i | -8% | 0%
CCC1CCc2c(sc(NC(=O)c3ccco3)c2C(N)=O)C1 (stereo not given) | 13µM* | 2 | i | i | 0% | -9%
COc1cccc(C(O)c2nc(-c3cccc(C(C)C)c3)cs2)c1 (stereo not given) | ? | -3 | i | i | / | 8%
CC(=O)c1ccc(C(=O)OC(C)C(=O)c2ccc(C)cc2)s1 (stereo not given) | / | 7 | / | / | / | /
O=C(COC(=O)c1cc2ccccc2[nH]1)c1ccc2ccccc2c1 | / | 7 | / | / | / | /
COc1ccc(C(=O)/C=C2/C(=O)Nc3ccccc32)cc1OC | -2% | -3 | ? | i | 7% | 2%
S=C1SCN(Cc2cccs2)CN1Cc1cccs1 | 11µM* | -12 | i | i | -1% | 15%
Cc1c(NC(=O)C(C)OC(=O)c2c3c(nc4ccccc24)CCC3)c(=O)n(-c2ccccc2)n1C (stereo not given) | 0% | -7 | 22µM* | i | 2% | -4%
NC(=O)NC(=O)COC(=O)c1ccc2c(c1)OCCO2 | / | 0 | / | / | / | /
